High-throughput results as filed in PubChem.
A selection: hits, their analogues and other compounds. The true share with any hit is near 7.5%.
VACV mCherry inh – inhibitors of vaccinia virus infection (mCherry reporter signal); Vaccinia virus mCherry reporter infection, fluorescence; Potency, µM (series often up to 36.5 µM), without a hit: at the top dose activity change, negative = inhibition, most hits filed as inhibitors; 0.63% of 310,000 active; calls by dose curve; tested in A549 cells; further: potency means the concentration at half of the fitted maximal effect; nearly all actives have a fitted effect of over 35% in size
HCV inh – HCV inhibition. Potency, µM (top dose mostly 41.8 µM), inactives show top-dose activity change, negative = inhibition, usual class: inhibitors. AID 651820. 3.4% of 340,000 active. Huh7.5.1 HCVcc-Cre infection, luciferase reporter, 44 h; further: potency means the concentration at half of the fitted maximal effect
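1,000 cells/well; 4 h culture; + compound; + HCVcc-Cre (~0.5 moi); 44 h; luciferase substrate, RT 15 min; read 15 sec.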
Giardia FBPA inh – inhibitors of Giardia lamblia fructose-1,6-bisphosphate aldolase; A8B2U2; purified Giardia FBPA; Potency, µM (highest dose often 59.6 µM), without a hit: top-dose activity, negative = inhibition, actives largely listed as inhibitors; 0.71% of 290,000 active; AID 2451; further: potency means the concentration at half of the fitted maximal effect; nearly all actives have a fitted effect of over 55% in size
Target sequence (A8B2U2 whole entry, looked up): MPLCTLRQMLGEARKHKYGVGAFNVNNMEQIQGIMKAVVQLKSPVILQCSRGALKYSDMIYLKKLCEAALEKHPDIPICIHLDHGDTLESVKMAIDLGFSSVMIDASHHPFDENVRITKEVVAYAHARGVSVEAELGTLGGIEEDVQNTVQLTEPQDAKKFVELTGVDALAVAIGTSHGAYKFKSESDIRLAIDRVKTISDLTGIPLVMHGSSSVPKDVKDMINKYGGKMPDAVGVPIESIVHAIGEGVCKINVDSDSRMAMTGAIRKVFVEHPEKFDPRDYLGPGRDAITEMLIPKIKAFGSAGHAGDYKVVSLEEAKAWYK
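40 nM FBPA preincubated 10 min at RT with compound (up to 57.5 uM final), then substrate plus GAPDH/TPI/NAD/arsenate coupling and diaphorase/resazurin added. Fluorescence read after 20 min at RT, 525/598 nm.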
HCMV inh – inhibitors of human cytomegalovirus; activity change, negative = inhibition, % at 57.5 µM; AID 1259415; HFF cells, HCMV-luciferase reporter, 72 h; hits give low values; 4.5% of 410,000 active; in the data active means activity change below about -60%; inconclusive means no clear call, values can overlap the other calls; inactive means above about -39%
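Inhibition of viral replication was scored as loss of reporter luminescence in HFFs infected with HCMV-luciferase (MOI 1 PFU/cell) for 72 h; compounds tested at 2 doses, normalized to buffer and Salinomycin controls.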
FMDV inh – blocks foot and mouth disease virus | Potency, µM (top dose mostly 57.9 µM), for inactives: at the top dose activity change, negative = inhibition, hits mostly inhibitors | 1.2% of 410,000 active | FMDV antiviral cell-based qHTS | AID 1159524; calls by dose curve; tested in HEK293T cells; further: read-out not given here; potency means the concentration at half of the fitted maximal effect; nearly all actives have a fitted effect of over 45% in size
Vaccinia Venus – inhibitors of vaccinia virus (Venus reporter); Vaccinia virus Venus reporter expression, fluorescence; Potency, µM (highest dose often 36.5 µM), for inactives: at the highest dose activity change, negative = inhibition, actives largely listed as inhibitors; 0.46% of 330,000 active; calls by dose curve; tested in A549 cells; further: potency means the concentration at half of the fitted maximal effect; nearly all actives have a fitted effect of over 30% in size
* = called active by the depositor; i = inactive; ? = inconclusive; · = no result given; ! = not confirmed by another sample. Unless noted, the call rests on the fitted dose curve; in most records, active means well fitted curve in the direction sought with a large enough effect; inconclusive means small, poorly fitted or top-dose-only effect, or another doubt; inactive means no such curve, though single readings can be large; an effect the other way counts as inactive or inconclusive. On the % scale 0 is the no-effect control and ±100 the full control effect.

SMILES	VACV mCherry inh	HCV inh	Giardia FBPA inh	HCMV inh	FMDV inh	Vaccinia Venus
Cc1nc(C)c(-c2ccc(SCC(=O)Nc3cccc(F)c3)nn2)s1	?	14µM*	·	?	?	-22%
CN(C)c1oc(-c2ccccc2)nc1C#N	·	-18%	2%	52	24%	·
COCC(=O)N1CCC2(CC1)CN(C(=O)Nc1ccc(OC)cc1)C2	·	·	3%	·	-9%	·
COC(=O)c1cc(S(=O)(=O)N2CCN(Cc3ccccc3)CC2)cn1C	-1%	-2%	9%	-7	?	-4%
Cc1[nH]c2ccc3ncccc3c2c1C	i	11µM*	-29%	-3	28%	-1%
N#Cc1ccccc1OC[C@H](O)CNCCNC(=O)Nc1ccccc1	·	·	-1%	·	-3%	·
Cc1cc(F)ccc1S(=O)(=O)NCC(c1ccco1)S(=O)(=O)c1cccs1 (stereo not given)	-9%	·	·	-19	59%	-7%
NC(Cc1ccc(C(F)(F)F)cc1)c1csc(NC(=O)Nc2ccccc2Cc2ccccc2)n1 (stereo not given)	11µM*	·	·	21	-22%	13µM*
O=C(N/N=C/c1cc(Br)ccc1OC(=O)c1ccc(Br)cc1)c1ccncc1	4.5µM*	3.2µM*	·	-16	0%	?
O=C(N/N=C/c1cccs1)c1cc(-c2ccncc2)nc2ccccc12	-4%	?	5%	-72*	?	?
O=C(Nc1ccc(S(=O)(=O)N2CCCCC2)cc1)c1ccc(Cl)nc1	·	?	·	-75*	40µM*	·
Cc1ccc(NC(=O)c2ccc3c(c2)NC(=O)c2ccccc2S3)cc1	?	·	·	-71*	?	?
COc1cccc2c1NC1(c3ccccc3)c3ccccc3-n3nncc3CN1C2=O (stereo not given)	·	·	·	-4	·	·
COc1ccc([N+](=O)[O-])cc1NC(=S)Nc1ccccc1	·	4%	-8%	44	-24%	-12%
CO[C@H]1[C@H](NC(=O)c2ccsc2)c2ccccc2C12CCN(Cc1c(O)ccc3ccccc13)CC2	-11%	·	·	·	13%	4%
COc1ccc(-c2cc(C(=O)OCC(=O)c3cccc(OC)c3)c3cccc(Cl)c3n2)cc1	-18%	·	·	-17	-11%	-17%
COc1ccc(N(C)S(=O)(=O)c2cccc(C(=O)OCC(=O)N3CC(C)CC(C)C3)c2)cc1 (stereo not given)	-6%	?	·	-36	32µM*	-19%
O=C(CC(C(=O)O)C1CCCO1)NCc1ccccc1 (stereo not given)	-5%	5%	3%	-101*	-9%	-10%
N#Cc1ccsc1NC(=O)c1cccc([N+](=O)[O-])c1	-15%	10µM*	-12%	27	-21%	-9%
Cn1c(=O)c(=O)n(C)c2cc(N3CCOCC3)c(NS(=O)(=O)c3ccc(F)c(Cl)c3)cc21	11µM*	15%	?	-13	3%	?
C=CCn1c(NC(=O)c2ccc(C)cc2)nc2ccccc21	?	-11%	?	94	28%	-8%
Cc1ccc(C(=O)c2cn(CC(=O)Nc3ccc(C(C)C)cc3)c3nc(C)ccc3c2=O)cc1	?	·	·	17	-1%	?
O=c1cc(O)c2sc(Nc3ccc(F)cc3)nc2[nH]1	-14%	34%	?	-92*	-4%	-3%
[O-][n+]1cccc2cccc(O)c21	-5%	5%	·	-13	3%	6%
Cc1ccc(-c2c[nH]c(=S)n2-c2ccccc2F)cc1	-7%	10%	-3%	-64*	-10%	-9%
SMILES	VACV mCherry inh	HCV inh	Giardia FBPA inh	HCMV inh	FMDV inh	Vaccinia Venus
CN(Cc1cc(Cl)cc(Cl)c1)CC(C(=O)c1ccccc1)c1ccccc1 (stereo not given)	-18%	?	·	?	?	-18%
CC(=O)OC1C(O)C(C)OC(OC2C(OC(=O)C3CCC4C(C3)OC3(CC(OC(=O)/C=C/c5ccccc5)C(C)CO3)C43CO3)OC(C)C(O)C2OC(C)=O)C1O (stereo not given)	?	?	·	-98*	?	0.32µM*
CCn1c2ccccc2c2cc(NS(=O)(=O)c3ccc(C)cc3)ccc21	·	?	-7%	-60*	12%	?
COc1ccc2c(c1)Cc1sc(NC(=O)c3ccccc3)nc1-2	-10%	?	-27%	10	6%	-28%
Cc1ccccc1OCCn1cnc2c(N)ncnc21	·	13%	-4%	-12	6%	-21%
O=[N+]([O-])c1ccc(NC(=S)NCc2ccc(F)cc2)cc1	?	?	6%	-99*	-6%	?
